Records with an inconclusive call do not appear. Entries that show only a call come without a potency. Activity calls are given as the source filed them. Calls come from the whole dose curve; as a rule, active = well fitted curve in the direction sought with a large enough effect; inconclusive = small, poorly fitted or top-dose-only effect, or another doubt; inactive = no such curve, though single readings can be large; an effect the other way counts as inactive or inconclusive.

In assay [1] the target is Voltage-gated inwardly rectifying potassium channel KCNH2 (Homo sapiens) (UniProt Q12809). Nature of the assay: qHTS Assay for Small Molecule Inhibitors of the Human hERG Channel Activity (AID 588834).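 Note: lower thallium flux fluorescence means stronger hERG block; nearly all actives have a fitted effect of over 50% in size.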 Note: potency is the fitted concentration of half-maximal effect. In outline: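 Step 1: BacMam hERG transduction of U2OS, 4 hrs RT. Step 2: overnight 37 °C, plate 2000 cells/well, 4 hr. Step 3: FluxOR load, compound 10 min, stimulate, read fluorescence.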
Voltage-gated inwardly rectifying potassium channel KCNH2 (Homo sapiens), sequence (Q12809 whole entry, looked up): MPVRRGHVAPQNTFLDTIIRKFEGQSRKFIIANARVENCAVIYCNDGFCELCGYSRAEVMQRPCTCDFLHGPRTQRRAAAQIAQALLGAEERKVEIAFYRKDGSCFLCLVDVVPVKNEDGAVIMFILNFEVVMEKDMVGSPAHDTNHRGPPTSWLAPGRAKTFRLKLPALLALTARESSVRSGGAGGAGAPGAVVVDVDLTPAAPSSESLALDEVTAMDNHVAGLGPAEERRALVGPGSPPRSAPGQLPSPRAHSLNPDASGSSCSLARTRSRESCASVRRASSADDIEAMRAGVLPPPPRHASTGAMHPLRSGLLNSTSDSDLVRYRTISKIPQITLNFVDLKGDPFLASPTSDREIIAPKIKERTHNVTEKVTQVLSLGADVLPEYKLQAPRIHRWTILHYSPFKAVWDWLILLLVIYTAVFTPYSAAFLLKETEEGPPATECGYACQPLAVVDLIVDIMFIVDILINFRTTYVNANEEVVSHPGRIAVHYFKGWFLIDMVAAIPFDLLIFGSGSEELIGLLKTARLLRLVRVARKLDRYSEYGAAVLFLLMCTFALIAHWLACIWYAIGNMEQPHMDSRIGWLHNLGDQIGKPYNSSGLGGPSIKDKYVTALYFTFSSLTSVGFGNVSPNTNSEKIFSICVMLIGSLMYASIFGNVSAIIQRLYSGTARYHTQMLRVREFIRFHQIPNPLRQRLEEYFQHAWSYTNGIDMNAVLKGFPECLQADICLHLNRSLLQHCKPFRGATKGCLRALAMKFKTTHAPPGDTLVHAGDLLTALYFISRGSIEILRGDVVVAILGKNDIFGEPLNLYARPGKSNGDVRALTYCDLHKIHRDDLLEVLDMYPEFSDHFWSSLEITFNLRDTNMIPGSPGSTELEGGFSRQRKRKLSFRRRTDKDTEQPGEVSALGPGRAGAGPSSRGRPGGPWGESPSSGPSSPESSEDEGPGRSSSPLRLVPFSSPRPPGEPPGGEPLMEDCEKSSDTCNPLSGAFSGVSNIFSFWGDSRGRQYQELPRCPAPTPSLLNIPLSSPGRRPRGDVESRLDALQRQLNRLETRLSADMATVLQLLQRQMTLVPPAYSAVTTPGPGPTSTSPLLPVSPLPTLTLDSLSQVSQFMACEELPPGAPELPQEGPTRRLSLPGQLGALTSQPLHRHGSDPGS

The target of assay [2] is Luciferin 4-monooxygenase (Photinus pyralis) (UniProt P08659). Put plainly: Biochemical firefly luciferase enzyme assay for NPC (AID 624030). Note: nearly all actives have a fitted effect of over 70% in size. Note: potency is the fitted concentration of half-maximal effect. The method, boiled down: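 Direct inhibition of firefly luciferase enzyme (10 nM final, 50 mM Tris Acetate) assessed by luminescence within 5 minutes. Percent activity scaled between DMSO and PTC124 positive control, with concentration-effect curves classified by fit quality and response.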
Luciferin 4-monooxygenase (Photinus pyralis), sequence (P08659 whole entry, looked up): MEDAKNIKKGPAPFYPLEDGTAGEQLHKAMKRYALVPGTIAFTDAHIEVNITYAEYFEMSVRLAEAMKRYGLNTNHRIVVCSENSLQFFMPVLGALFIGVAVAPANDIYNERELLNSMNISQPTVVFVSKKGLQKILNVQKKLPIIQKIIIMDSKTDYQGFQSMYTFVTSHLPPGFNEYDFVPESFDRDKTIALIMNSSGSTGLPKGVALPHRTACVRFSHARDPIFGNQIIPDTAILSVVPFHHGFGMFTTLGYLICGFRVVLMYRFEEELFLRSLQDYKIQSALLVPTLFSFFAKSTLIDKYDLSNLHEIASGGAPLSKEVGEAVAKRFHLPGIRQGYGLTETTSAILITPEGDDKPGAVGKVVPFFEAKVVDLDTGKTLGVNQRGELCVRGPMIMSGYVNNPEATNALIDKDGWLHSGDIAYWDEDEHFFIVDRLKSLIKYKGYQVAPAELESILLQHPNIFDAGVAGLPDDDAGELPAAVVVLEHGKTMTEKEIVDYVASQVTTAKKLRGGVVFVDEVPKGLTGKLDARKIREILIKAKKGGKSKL

Assay [3] can be described thus: S16 Schwann cell viability assay (CellTiter-Glo assay) (AID 624031).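 Note: cellular ATP luminescence as a viability measure; series mostly up to about 58 µM; nearly all actives have a fitted effect of over 70% in size.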 The method, boiled down: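 This viability control uses native rat S16 Schwann cells grown in DMEM plus 10% FBS. After a 24 h compound treatment at 37 °C, CellTiter-Glo luminescence reports ATP content, scaled against DMSO-treated and cell-free wells.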
Assay [4] in a line: S16 Schwann cell PMP22 intronic element firefly luciferase assay (AID 624032). Note: series mostly up to about 58 µM; nearly all actives have a fitted effect of over 30% in size. The method, boiled down: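 Luciferase reporter of PMP22 intronic-element expression in stably transfected S16 rat Schwann cells, read by ONE-Glo luminescence after 24 h compound exposure at 37 C. Activity scaled between DMSO (0%) and positive-control PTC124; concentration-effect curves quality-classified.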

On to `CCCCCCCC(=O)OCC(O)CO` (centres undefined), for which the Potency entry in assay [1] and in assay [2] was “inactive” throughout. The outcome in assay [3] was inactive.
In the case of `CC1(C)[C@@H](OC(=O)CCC(=O)O)CC[C@]2(C)[C@H]3C(=O)C=C4[C@@H]5C[C@@](C)(C(=O)O)CC[C@]5(C)CC[C@@]4(C)[C@]3(C)CC[C@@H]12`, the Potency entry in assay [1] was “inactive”.
Turning to `CCCCC1(COC(=O)CCC(=O)O)C(=O)N(c2ccccc2)N(c2ccccc2)C1=O`, the Potency entry in assay [1] and in assay [2] was “inactive” in each case. Further, the outcome in assay [3] was inactive.
Turning to `CCOC(N)=O`, the Potency result in assay [1] and in assay [2] was “inactive” throughout. Besides, the result in assay [3] was inactive.
As for `CC(C(=O)O)c1ccc2c(c1)Cc1cccnc1O2` (centres undefined), the Potency result in assay [1], in assay [2] and in assay [4] was “inactive” throughout. The compound was called inactive in assay [3].
In the case of `Nc1ncnc(Nc2ccccc2)n1`, the Potency result in assay [1] and in assay [2] was “inactive” throughout. Further, the compound was classed as inactive in assay [3].
As for `CNCc1ccccc1`, the Potency entry in assay [1] and in assay [2] was “inactive” each time. The call in assay [3] was inactive.
As for `C=CCSCC1Nc2cc(Cl)c(S(N)(=O)=O)cc2S(=O)(=O)N1` (centres undefined), the Potency entry in assay [1] and in assay [2] was “inactive” in each case. Besides, the compound was called inactive in assay [3].
As for `O=C(NCCCN1CCOCC1)c1ccc(Cl)cc1`, the Potency result in assay [1], in assay [2] and in assay [4] was “inactive” each time. Besides, the call in assay [3] was inactive.
Take `O=C(O)CCCc1ccccc1`: the Potency result in assay [1], in assay [2] and in assay [4] was “inactive” in each case. Further, the compound was called inactive in assay [3].
As to `Cn1c(=O)c2c(ncn2CCO)n(C)c1=O`, the Potency entry in assay [1] and in assay [2] was “inactive” in each case. Besides, the compound was classed as inactive in assay [3].
As for `CC(CN(C)C)C(C)(O)Cc1ccc(Cl)cc1` (centres undefined), the Potency in assay [1] was 14.1 µM (active). For the same compound, the Potency result in assay [2] is “inactive”. In addition, the result in assay [3] was inactive.
For `CC(C)(C)C(=O)OCOC(=O)[C@@H]1N2C(=O)[C@@H](NC(=O)[C@H](N)c3ccccc3)[C@H]2SC1(C)C`, the Potency result in assay [1] and in assay [2] was “inactive” in each case. The result in assay [3] was inactive.
On to `CCCCCC(C)N` (centres undefined), for which the Potency entry in assay [1] and in assay [2] was “inactive” throughout. The compound was classed as inactive in assay [3].
In the case of `CCCCCOC(=O)Nc1nc(=O)n([C@@H]2O[C@H](C)[C@@H](O)[C@H]2O)cc1F`, the Potency entry in assay [1] was “inactive”.
Regarding `O=C(O)Cc1ccc(CCNS(=O)(=O)c2ccc(Cl)cc2)cc1`, the Potency result in assay [1] and in assay [2] was “inactive” in each case. The compound was called inactive in assay [3].
In the case of `O=C(O)c1cc(=O)c2ccccc2o1`, the Potency entry in assay [1] and in assay [2] was “inactive” each time. Moreover, the result in assay [3] was inactive.
`COC(=O)c1cccnc1`: the Potency entry in assay [1] and in assay [2] was “inactive” throughout. Further, in assay [3], the result was inactive.
With `Cc1ccc(S(=O)(=O)NC(=O)NC2CCCCC2)cc1`, the Potency entry in assay [1] and in assay [2] was “inactive” each time. The compound was classed as inactive in assay [3].
Turning to `CC(=O)SC[C@@H](Cc1ccccc1)C(=O)NCC(=O)OCc1ccccc1`, the Potency entry in assay [1] and in assay [2] was “inactive” in each case. Further, the compound was classed as inactive in assay [3].
For `COc1ccc(C(=O)N2CCN(CC(=O)N3CCOCC3)CC2)cc1`, the Potency entry in assay [1] and in assay [2] was “inactive” each time. In addition, in assay [3], the call was inactive.
Regarding `CCCNC(C)(C)COC(=O)c1ccccc1`, the Potency entry in assay [1] and in assay [2] was “inactive” throughout. Also, the outcome in assay [3] was inactive.
On to `CCOc1cc(NC(C)=O)ccc1C(=O)OC`, for which the Potency result in assay [1], in assay [2] and in assay [4] was “inactive” throughout. Also, the outcome in assay [3] was inactive.
For the compound `COc1nccnc1NS(=O)(=O)c1ccc(N)cc1`, the Potency entry in assay [1] and in assay [2] was “inactive” each time. For the same compound, in assay [3], the compound was called inactive.
As for `C[C@@H]1CCC[C@H](C)N1`, the Potency result in assay [1] and in assay [2] was “inactive” each time. In addition, the call in assay [3] was inactive.
As to `O=c1[nH]c2cc(C(F)(F)F)c(N3CCOCC3)cc2n(CP(=O)(O)O)c1=O`, the Potency result in assay [1], in assay [2] and in assay [4] was “inactive” throughout. In assay [3], the outcome was inactive.
`CN1CCN(C(=O)C2CCCCC2)CC1`: the Potency entry in assay [1] and in assay [2] was “inactive” in each case. For the same compound, the call in assay [3] was inactive.
Take `Cc1ccsc1C(=CCCN1CCC[C@@H](C(=O)O)C1)c1sccc1C`: the Potency entry in assay [1] and in assay [2] was “inactive” in each case. In assay [3], the compound was classed as inactive.
Turning to `CN1C(C)(C)CCCC1(C)C`, the Potency result in assay [1] and in assay [2] was “inactive” each time. Besides, the compound was called inactive in assay [3].
With `NNC(=O)CP(=O)(c1ccccc1)c1ccccc1`, the Potency result in assay [1] and in assay [2] was “inactive” throughout. In addition, the result in assay [3] was inactive.
With `O=C(O)c1ccc(OCCCOc2ccc(C(=O)O)cc2)cc1`, the Potency entry in assay [1] and in assay [2] was “inactive” in each case. Besides, in assay [3], the outcome was inactive.
On to `O=C(Cn1ccnc1[N+](=O)[O-])NCCO`, for which the Potency result in assay [1] and in assay [2] was “inactive” throughout. In assay [3], the compound was classed as inactive.
Consider `CN(C/C=C/C#CC(C)(C)C)Cc1cccc2ccccc12`, for which the Potency in assay [1] was 12.6 µM (active). Besides, the Potency entry in assay [2] is “inactive”. Moreover, the call in assay [3] was inactive.
Take `Nc1c2c(nc3c1CCC3)CCCC2`: the Potency entry in assay [1], in assay [2] and in assay [4] was “inactive” each time. Besides, the outcome in assay [3] was inactive.
On to `NC(=O)NS(=O)(=O)c1ccc(N)cc1`, for which the Potency entry in assay [1], in assay [2] and in assay [4] was “inactive” each time. Further, the outcome in assay [3] was inactive.
Regarding `O=C(O)c1ccccc1OP(=O)(O)O`, the Potency result in assay [1], in assay [2] and in assay [4] was “inactive” in each case. The compound was classed as inactive in assay [3].
`CCOC(=O)c1cccnc1`: the Potency result in assay [1], in assay [2] and in assay [4] was “inactive” in each case. Further, the compound was called inactive in assay [3].
As for `Cc1ncc(CO)c(CN)c1O`, the Potency result in assay [1], in assay [2] and in assay [4] was “inactive” in each case. For the same compound, in assay [3], the compound was called inactive.
With `Nc1ccc(C(=O)Oc2ccccc2)c(O)c1`, the Potency result in assay [1] and in assay [4] was “inactive” each time. Also, in assay [2], the Potency was 6.42 µM (active). Also, the compound was classed as inactive in assay [3].
Turning to `NS(=O)(=O)c1cc2c(cc1C(F)(F)F)NCNS2(=O)=O`, the Potency entry in assay [1], in assay [2] and in assay [4] was “inactive” each time. In addition, the call in assay [3] was inactive.
For the compound `CN/C(=C\[N+](=O)[O-])NCCSCc1csc(CN(C)C)n1`, the Potency result in assay [1], in assay [2] and in assay [4] was “inactive” throughout.
On to `O=C(Cn1ccnc1[N+](=O)[O-])NCc1ccccc1`, for which the Potency entry in assay [1], in assay [2] and in assay [4] was “inactive” throughout. The call in assay [3] was inactive.
With `C[C@H]1COc2c(C3(N)CC3)c(F)cc3c(=O)c(C(=O)O)cn1c23`, the Potency entry in assay [1], in assay [2] and in assay [4] was “inactive” each time. In assay [3], the result was inactive.

The values above are taken from PubChem BioAssay (NCATS).
